In the supplement of paper PMC4466140:

Biological target: AgAbp1
Assay: SPOT peptide array binding signal intensity (averaged, normalized) (arbitrary units (background-subtracted, floor 0; scale differs between SH3 domains)); higher = stronger binding of the SH3 domain to the peptide
Summary of the method: (§1)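 Binding signal refers to normalized, background-subtracted spot intensity averaged over replicates, expressed in arbitrary units that differ between domains. GST-fused SH3 domains from four yeast species were incubated at 10 μg/ml overnight at 4°C on cellulose membranes of synthetic 15-mer peptides with cysteines replaced by serines. Bound protein was detected with anti-GST antibody, an HRP anti-mouse secondary and luminol, and quantified with Genespotter.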

Binder | SPOT peptide array binding signal intensity
SHRLWLYAAPKRPKT | 15.5

Biological target: AgBbc1
Assay: as above
Summary of the method: as §1

Binder | SPOT peptide array binding signal intensity
SHRLWLYAAPKRPKT | 42

Biological target: AgBem1-D1
Assay: as above
Summary of the method: as §1

Binder | SPOT peptide array binding signal intensity
SHRLWLYAAPKRPKT | 110

Biological target: AgBzz1-D1
Assay: as above
Summary of the method: as §1

Binder | SPOT peptide array binding signal intensity
SHRLWLYAAPKRPKT | 46

Biological target: AgBzz1-D2
Assay: as above
Summary of the method: as §1

Binder | SPOT peptide array binding signal intensity
SHRLWLYAAPKRPKT | 42

Biological target: AgCyk3
Assay: as above
Summary of the method: as §1

Binder | SPOT peptide array binding signal intensity
SHRLWLYAAPKRPKT | 0.5

Biological target: AgFus1
Assay: as above
Summary of the method: as §1

Binder | SPOT peptide array binding signal intensity
SHRLWLYAAPKRPKT | 296

Biological target: AgHof1
Assay: as above
Summary of the method: as §1

Binder | SPOT peptide array binding signal intensity
SHRLWLYAAPKRPKT | 26

Biological target: AgHse1
Assay: as above
Summary of the method: as §1

Binder | SPOT peptide array binding signal intensity
SHRLWLYAAPKRPKT | 5

Biological target: AgLsb1
Assay: as above
Summary of the method: as §1

Binder | SPOT peptide array binding signal intensity
SHRLWLYAAPKRPKT | 0.5

Biological target: AgLsb4
Assay: as above
Summary of the method: as §1

Binder | SPOT peptide array binding signal intensity
SHRLWLYAAPKRPKT | 28.5

Biological target: AgMyo5
Assay: as above
Summary of the method: as §1

Binder | SPOT peptide array binding signal intensity
SHRLWLYAAPKRPKT | 5.5

Biological target: AgNbp2
Assay: as above
Summary of the method: as §1

Binder | SPOT peptide array binding signal intensity
SHRLWLYAAPKRPKT | 29.5

Biological target: AgRvs167
Assay: as above
Summary of the method: as §1

Binder | SPOT peptide array binding signal intensity
SHRLWLYAAPKRPKT | 2

Biological target: AgSho1
Assay: as above
Summary of the method: as §1

Binder | SPOT peptide array binding signal intensity
SHRLWLYAAPKRPKT | 23.5

Biological target: AgSla1-D1-D2
Assay: as above
Summary of the method: as §1

Binder | SPOT peptide array binding signal intensity
SHRLWLYAAPKRPKT | 44

Biological target: AgSla1-D3
Assay: as above
Summary of the method: as §1

Binder | SPOT peptide array binding signal intensity
SHRLWLYAAPKRPKT | 11

Biological target: CaAbp1-D1
Assay: as above
Summary of the method: as §1

Binder | SPOT peptide array binding signal intensity
SHRLWLYAAPKRPKT | 63

Biological target: CaAbp1-D2
Assay: as above
Summary of the method: as §1

Binder | SPOT peptide array binding signal intensity
SHRLWLYAAPKRPKT | 37.5

Biological target: CaBbc1
Assay: as above
Summary of the method: as §1

Binder | SPOT peptide array binding signal intensity
SHRLWLYAAPKRPKT | 100

Biological target: CaBem1-D1
Assay: as above
Summary of the method: as §1

Binder | SPOT peptide array binding signal intensity
SHRLWLYAAPKRPKT | 52

Biological target: CaBzz1-D1
Assay: as above
Summary of the method: as §1

Binder | SPOT peptide array binding signal intensity
SHRLWLYAAPKRPKT | 73

Biological target: CaBzz1-D2
Assay: as above
Summary of the method: as §1

Binder | SPOT peptide array binding signal intensity
SHRLWLYAAPKRPKT | 38.5

Biological target: CaCyk3
Assay: as above
Summary of the method: as §1

Binder | SPOT peptide array binding signal intensity
SHRLWLYAAPKRPKT | 7

Biological target: CaFus1
Assay: as above
Summary of the method: as §1

Binder | SPOT peptide array binding signal intensity
SHRLWLYAAPKRPKT | 266

Biological target: CaHof1
Assay: as above
Summary of the method: as §1

Binder | SPOT peptide array binding signal intensity
SHRLWLYAAPKRPKT | 0.5

Biological target: CaHse1
Assay: as above
Summary of the method: as §1

Binder | SPOT peptide array binding signal intensity
SHRLWLYAAPKRPKT | 26.2

Biological target: CaLsb1
Assay: as above
Summary of the method: as §1

Binder | SPOT peptide array binding signal intensity
SHRLWLYAAPKRPKT | 1.5

Biological target: CaLsb4
Assay: as above
Summary of the method: as §1

Binder | SPOT peptide array binding signal intensity
SHRLWLYAAPKRPKT | 48

Biological target: CaMyo5
Assay: as above
Summary of the method: as §1

Binder | SPOT peptide array binding signal intensity
SHRLWLYAAPKRPKT | 18

Biological target: CaNbp2
Assay: as above
Summary of the method: as §1

Binder | SPOT peptide array binding signal intensity
SHRLWLYAAPKRPKT | 133

Biological target: CaRvs167
Assay: as above
Summary of the method: as §1

Binder | SPOT peptide array binding signal intensity
SHRLWLYAAPKRPKT | 14

Biological target: CaRvs167-3
Assay: as above
Summary of the method: as §1

Binder | SPOT peptide array binding signal intensity
SHRLWLYAAPKRPKT | 24.5

Biological target: CaSho1
Assay: as above
Summary of the method: as §1

Binder | SPOT peptide array binding signal intensity
SHRLWLYAAPKRPKT | 149

Biological target: CaSla1-D1-D2
Assay: as above
Summary of the method: as §1

Binder | SPOT peptide array binding signal intensity
SHRLWLYAAPKRPKT | 10.5

Biological target: CaSla1-D3
Assay: as above
Summary of the method: as §1

Binder | SPOT peptide array binding signal intensity
SHRLWLYAAPKRPKT | 17.8

Biological target: ScAbp1
Assay: as above
Summary of the method: as §1

Binder | SPOT peptide array binding signal intensity
SHRLWLYAAPKRPKT | 41
